According to article PMC12820563, “FoxP3 forms a head-to-head dimer in vivo and stabilizes its multimerization on adjacent microsatellites”:
In all, about 16,000 sequences were measured (“rpm ratio (pull-down/input)”: median about 0.5, highest 2% from about 5.5 on). This excerpt belongs to a sample that is enriched for the highest values.

Target: T1, MBP-FoxP3dN (Mus musculus, UniProt Q99JB6 188-423)
T1 sequence: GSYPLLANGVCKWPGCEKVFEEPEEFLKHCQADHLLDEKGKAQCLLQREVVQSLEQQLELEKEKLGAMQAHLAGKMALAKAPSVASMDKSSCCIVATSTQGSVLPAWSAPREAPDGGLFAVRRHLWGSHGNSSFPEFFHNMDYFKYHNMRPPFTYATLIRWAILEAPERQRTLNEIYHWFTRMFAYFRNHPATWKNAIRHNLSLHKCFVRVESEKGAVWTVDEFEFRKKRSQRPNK
Assay: PD-seq (MBP pull-down with sequencing); 20 mM Tris-HCl pH 7.5, 100 mM NaCl, 1.5 mM MgCl2, 0.4 uM protein, 0.1 uM dsDNA library, 30 min, room temperature, amylose pull-down; high values mean tight binding
Details: protein: recombinant; tags: His6-MBP; chain copies: 2; dsDNA, one strand shown
Method in brief: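 Mouse FoxP3 or FoxP1 fragment lacking the N-terminus, His6-MBP-tagged and expressed in E. coli, was incubated at 0.4 µM with 0.1 µM Klenow-filled degenerate double-stranded DNA library for 30 min at room temperature in Tris pH 7.5 buffer with NaCl and MgCl2. Complexes captured on amylose resin were washed three times and their DNA sequenced on Illumina. Binding is reads-per-million enrichment of pull-down over input, replicates pooled.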

Sequence	binding signal
GATGATTGTTCTCCCAGCTGATGAATTACTCTGCTCGAGTAAACAAATTTTCCTAATCTTTCTGTTCAAGCGCCATCTAC	0.3 RPM ratio (pull-down/input)
GATGATTGTTCTCCCAGCTGATGAATTGTTTCTTTCGAGTAAACAAATTTTCCTAATCTTTCTGTTCAAGCGCCATCTAC	1.93 RPM ratio (pull-down/input)
GATGATTGTTCTCCCAGCTGATGAATTAGGCATTTCGAGTAAACAAATTTTCCTAATCTTTCTGTTCAAGCGCCATCTAC	6.35 RPM ratio (pull-down/input)
GATGATTGTTCTCCCAGCTGATGAATTGTCGCATTCGAGTAAACAAATTTTCCTAATCTTTCTGTTCAAGCGCCATCTAC	6.14 RPM ratio (pull-down/input)
GATGATTGTTCTCCCAGCTGATGAATTTTCGGCATCGAGTAAACAAATTTTCCTAATCTTTCTGTTCAAGCGCCATCTAC	0.816 RPM ratio (pull-down/input)
GATGATTGTTCTCCCAGCTGATGAATTGCATTCCTCGAGTAAACAAATTTTCCTAATCTTTCTGTTCAAGCGCCATCTAC	3.39 RPM ratio (pull-down/input)
GATGATTGTTCTCCCAGCTGATGAATTAAGCATCTCGAGTAAACAAATTTTCCTAATCTTTCTGTTCAAGCGCCATCTAC	6.6 RPM ratio (pull-down/input)
GATGATTGTTCTCCCAGCTGATGAATTTATTACGTCGAGTAAACAAATTTTCCTAATCTTTCTGTTCAAGCGCCATCTAC	1.22 RPM ratio (pull-down/input)
GATGATTGTTCTCCCAGCTGATGAATTGGGAACGTCGAGTAAACAAATTTTCCTAATCTTTCTGTTCAAGCGCCATCTAC	0.31 RPM ratio (pull-down/input)
GATGATTGTTCTCCCAGCTGATGAATTGCTGTTTTCGAGTAAACAAATTTTCCTAATCTTTCTGTTCAAGCGCCATCTAC	2.65 RPM ratio (pull-down/input)
GATGATTGTTCTCCCAGCTGATGAATTCTATAGGTCGAGTAAACAAATTTTCCTAATCTTTCTGTTCAAGCGCCATCTAC	0.372 RPM ratio (pull-down/input)
GATGATTGTTCTCCCAGCTGATGAATTTGCATTCTCGAGTAAACAAATTTTCCTAATCTTTCTGTTCAAGCGCCATCTAC	6.29 RPM ratio (pull-down/input)
GATGATTGTTCTCCCAGCTGATGAATTAAATCTCTCGAGTAAACAAATTTTCCTAATCTTTCTGTTCAAGCGCCATCTAC	0.29 RPM ratio (pull-down/input)
GATGATTGTTCTCCCAGCTGATGAATTATTCGCCTCGAGTAAACAAATTTTCCTAATCTTTCTGTTCAAGCGCCATCTAC	0.568 RPM ratio (pull-down/input)
GATGATTGTTCTCCCAGCTGATGAATTCAATTCGTCGAGTAAACAAATTTTCCTAATCTTTCTGTTCAAGCGCCATCTAC	0.665 RPM ratio (pull-down/input)
GATGATTGTTCTCCCAGCTGATGAATTTGTTTGGTCGAGTAAACAAATTTTCCTAATCTTTCTGTTCAAGCGCCATCTAC	7.49 RPM ratio (pull-down/input)
GATGATTGTTCTCCCAGCTGATGAATTCCCTGCATCGAGTAAACAAATTTTCCTAATCTTTCTGTTCAAGCGCCATCTAC	0.746 RPM ratio (pull-down/input)

Sequence	binding signal
GATGATTGTTCTCCCAGCTGATGAATTGAATGACTCGAGTAAACAAATTTTCCTAATCTTTCTGTTCAAGCGCCATCTAC	0.545 RPM ratio (pull-down/input)
GATGATTGTTCTCCCAGCTGATGAATTTCTTCACTCGAGTAAACAAATTTTCCTAATCTTTCTGTTCAAGCGCCATCTAC	0.269 RPM ratio (pull-down/input)
GATGATTGTTCTCCCAGCTGATGAATTTGCATCTTCGAGTAAACAAATTTTCCTAATCTTTCTGTTCAAGCGCCATCTAC	7.16 RPM ratio (pull-down/input)
GATGATTGTTCTCCCAGCTGATGAATTAGTTAGTTCGAGTAAACAAATTTTCCTAATCTTTCTGTTCAAGCGCCATCTAC	4.22 RPM ratio (pull-down/input)
GATGATTGTTCTCCCAGCTGATGAATTATTGCGATCGAGTAAACAAATTTTCCTAATCTTTCTGTTCAAGCGCCATCTAC	1.08 RPM ratio (pull-down/input)
GATGATTGTTCTCCCAGCTGATGAATTGCAATCATCGAGTAAACAAATTTTCCTAATCTTTCTGTTCAAGCGCCATCTAC	2.79 RPM ratio (pull-down/input)
GATGATTGTTCTCCCAGCTGATGAATTACTTCACTCGAGTAAACAAATTTTCCTAATCTTTCTGTTCAAGCGCCATCTAC	0.319 RPM ratio (pull-down/input)
GATGATTGTTCTCCCAGCTGATGAATTGTCCTATTCGAGTAAACAAATTTTCCTAATCTTTCTGTTCAAGCGCCATCTAC	0.45 RPM ratio (pull-down/input)
GATGATTGTTCTCCCAGCTGATGAATTTATCGAGTCGAGTAAACAAATTTTCCTAATCTTTCTGTTCAAGCGCCATCTAC	0.379 RPM ratio (pull-down/input)
GATGATTGTTCTCCCAGCTGATGAATTTTATTATTCGAGTAAACAAATTTTCCTAATCTTTCTGTTCAAGCGCCATCTAC	5.53 RPM ratio (pull-down/input)
GATGATTGTTCTCCCAGCTGATGAATTTGCAAACTCGAGTAAACAAATTTTCCTAATCTTTCTGTTCAAGCGCCATCTAC	0.673 RPM ratio (pull-down/input)
GATGATTGTTCTCCCAGCTGATGAATTCAGCATGTCGAGTAAACAAATTTTCCTAATCTTTCTGTTCAAGCGCCATCTAC	4.71 RPM ratio (pull-down/input)
GATGATTGTTCTCCCAGCTGATGAATTGTGCCTTTCGAGTAAACAAATTTTCCTAATCTTTCTGTTCAAGCGCCATCTAC	6.1 RPM ratio (pull-down/input)
GATGATTGTTCTCCCAGCTGATGAATTACTTTCTTCGAGTAAACAAATTTTCCTAATCTTTCTGTTCAAGCGCCATCTAC	0.388 RPM ratio (pull-down/input)
GATGATTGTTCTCCCAGCTGATGAATTCAAGTTTTCGAGTAAACAAATTTTCCTAATCTTTCTGTTCAAGCGCCATCTAC	0.454 RPM ratio (pull-down/input)
GATGATTGTTCTCCCAGCTGATGAATTTCTGTTGTCGAGTAAACAAATTTTCCTAATCTTTCTGTTCAAGCGCCATCTAC	1.28 RPM ratio (pull-down/input)
GATGATTGTTCTCCCAGCTGATGAATTTTATGACTCGAGTAAACAAATTTTCCTAATCTTTCTGTTCAAGCGCCATCTAC	0.491 RPM ratio (pull-down/input)
